The list is not random: actives were taken first. Their share in the collection is about 5.6%.
ALR H2O2 inh: inhibitors of human ALR sulfhydryl oxidase, primary screen, biochemical, H2O2 detection, HRP-luminol luminescence, single point | FAD-linked sulfhydryl oxidase ALR (Homo sapiens), P55789 | purified ALR, DTT oxidation | inhibition, % (test concentration not listed) | 290,000 tested, 3.8% active;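 active means mean replicate inhibition above about 79%, with every replicate also reaching it, limit read from the data; inconclusive means only one of the two criteria met; inactive means mean below limit and not every replicate reaching it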
Target sequence (P55789 whole entry, looked up): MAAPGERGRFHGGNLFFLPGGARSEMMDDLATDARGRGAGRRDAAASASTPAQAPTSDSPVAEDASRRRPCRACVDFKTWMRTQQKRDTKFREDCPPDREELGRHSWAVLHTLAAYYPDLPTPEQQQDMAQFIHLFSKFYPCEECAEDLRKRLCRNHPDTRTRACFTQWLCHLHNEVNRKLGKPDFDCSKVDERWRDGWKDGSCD
M18AAP inhibitor: PfM18AAP inhibitors, malaria aminopeptidase, primary screen, biochemical, QFRET, recombinant enzyme; AID 1822, 2009; 290,000 tested, 1.2% active; inhibition, % at 7.35 µM; H-Glu-NHMec fluorogenic cleavage;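 active means inhibition above the campaign mean inhibition over all tested compounds plus 3 SD, cut at about 28% in these data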;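 further: 0% = plate median of test compound wells and 100% = 2 mM ZnCl2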
PHOSPHO1 block: PubChem AID 1565. recombinant PHOSPHO1, absorbance phosphatase assay. inhibition, % at 13.3 µM. 290,000 tested, 1.1% active; in the data active means inhibition above about 60%
Target sequence (Q8TCT1 whole entry, looked up): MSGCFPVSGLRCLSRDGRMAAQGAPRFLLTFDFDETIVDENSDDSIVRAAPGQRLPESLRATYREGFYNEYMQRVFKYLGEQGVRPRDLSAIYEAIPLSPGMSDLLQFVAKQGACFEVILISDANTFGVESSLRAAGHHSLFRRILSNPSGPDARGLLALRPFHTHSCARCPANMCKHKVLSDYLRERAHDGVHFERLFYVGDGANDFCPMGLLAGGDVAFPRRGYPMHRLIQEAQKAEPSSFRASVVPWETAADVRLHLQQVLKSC
H9c2 protect: cardioprotection against H2O2-induced cell death, primary screen, uHTS, H9c2 cells, ATPLite luminescence; H9c2 cardiomyocytes, H2O2 injury protection, 2 h; protection from H2O2 cell death, % at 20 µM; 360,000 tested, 0.63% active;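 active means compounds giving at least 50% protection of heart cells from peroxide-induced death in the single-dose screen, raw or plate-pattern-corrected value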;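 further: 0% = DMSO wells with peroxide and 100% = DMSO wells without peroxide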
PfG6PD inh: PfG6PD enzyme inhibitors, primary screen, biochemical, fluorescence intensity, uHTS | glucose-6-phosphate dehydrogenase-6-phosphogluconolactonase (Plasmodium falciparum 3D7) | PfGluPho enzyme, NADPH resazurin-diaphorase fluorescence | inhibition, % at 20 µM | 350,000 tested, 0.78% active | AID 504690, 2011;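 active means inhibition reaching at least a set limit at 20 µM in the primary screen, cut at about 59% in these data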;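 further: 0% = DMSO wells with substrate and 100% = DMSO wells lacking glucose-6-phosphate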
An asterisk follows results filed as active; ? = inconclusive; · = no result shown.

SMILES | ALR H2O2 inh | M18AAP inhibitor | PHOSPHO1 block | H9c2 protect | PfG6PD inh
COc1cccc(-c2cc(C(F)(F)F)n3nc(N)nc3n2)c1 | 95.4* | 2.8 | 11.4 | -9.8 | 11.7
N#C/C(=C\c1cn(-c2ccccc2)nc1-c1cccnc1)c1nnc2n1CCCCC2 | 22.1 | 2.2 | 13.8 | 51.0* | -8.5
O=C(NCc1cccnc1)[C@@H]1CC=C[C@@H]2CCN(Cc3ccccc3)C(=O)[C@@H]21 | -3.2 | · | · | 1.7 | 3.2
CCN(CC)/C(Sc1ccccc1)=C(\C(Cl)=C(Cl)Cl)[N+](=O)[O-] | ? | -11.1 | -16.9 | -1.6 | -1.1
Cc1cccc(S(=O)(=O)NC(=O)C2(C)CCN2C(=O)C2(c3ccc(Cl)cc3)CCC2)c1 (stereo unspecified) | · | · | · | 7.3 | ·
O=C(O)COCc1nc2ccccc2s1 | -7.8 | 30.3* | 28.5 | 3.8 | 18.7
CC(=O)N1CCN(S(=O)(=O)c2cccc(C(=O)NC3CC3)c2)CC1 | · | · | · | 11.7 | -7.4
O=C(CSCC(=O)N1CCCCC1)OCC(=O)c1c[nH]c2ccccc12 | 98.3* | 1.8 | 1.8 | -1.6 | -8.5
CCOc1ccc(NC(=O)CSc2nc(O)c(C)c(=O)n2-c2ccc(F)cc2)cc1 | 99.5* | -14.2 | 31.9 | -1.3 | -9.2
CSc1ccccc1C(=O)OCC(=O)Nc1c(C)n(C)n(-c2ccccc2)c1=O | · | · | · | -4.5 | 1.6
Cc1cc2nc(-c3ccc(SCc4ccccn4)nc3)[nH]c2cc1C | 97.7* | -11.8 | 11.9 | -0.3 | 52.8
CCN(CC(=O)NCc1ccc(Cl)cc1)C(=O)CCc1ccccc1 | -45.4 | -5.9 | 28.6 | -0.1 | -4.5
CCN1CCN(C2=C(NS(=O)(=O)c3ccccc3)C(=O)c3ccccc3C2=O)CC1 | -11.6 | 30.5* | 33.2 | -9.3 | 17.2
O=C(CN1C(=O)NC2(CCCCC2)C1=O)N1CCOCC1 | -8.6 | · | · | 0.7 | -12.2
COc1ccc(N2CCN(C(=O)CCC(=O)N3CCOc4ccc(C)cc43)CC2)cc1 | 97.2* | 7.8 | 28.1 | 10.5 | -1.8
[O-]/C(=C(\C(=S)Nc1cccc2ccccc12)[n+]1ccccc1)c1ccc2c(c1)OCCO2 | · | 3.3 | 84.8* | 0.3 | 50.2
Nc1ccc(OCc2ccco2)cc1 | 0.7 | -8.0 | 34.1 | -7.8 | 7.5
CCOC(=O)CC1CCCCN1Cc1cn[nH]c1-c1ccc(F)cc1F (stereo unspecified) | 0.7 | 4.1 | 1.2 | 8.1 | -1.7
COc1ccccc1/C=C\C(=O)NCC(=O)N/N=C/c1cccc(OC)c1O | 1.3 | 16.8 | 26.3 | 72.4* | -11.8
CC/C(=N\NC(=O)c1ccc(-c2ccccc2)cc1)C12CC3CC(CC(C3)C1)C2 | 98.4* | 7.4 | 18.6 | 13.5 | 3.6
COc1ccc(NC2CCCN(C(=O)CCC(=O)c3ccc(F)cc3)C2)cc1 (stereo unspecified) | 99.1* | 9.8 | 42.7 | 4.7 | 3.0
CCOC(=O)N1CCN(C(=O)CSc2ccc(-c3ccc(OC)cc3)nn2)CC1 | -5.1 | 1.9 | 68.5* | -8.2 | 3.6
CC1CN(c2ccc(NC(=S)Nc3ccc(N4CC(C)OC(C)C4)cc3)cc2)CC(C)O1 (stereo unspecified) | 97.1* | 29.1* | -40.0 | -5.6 | 21.2
C[C@H]1CN([C@@H](C)CO)C(=O)CCCn2cc(nn2)CO[C@@H]1CN(C)C(=O)c1ccncc1 | · | · | · | -1.3 | -13.4
CC(C)CCOc1ccc(CO[C@@H]2[C@H]3OC(C)(C)O[C@H]3O[C@@H]2C(O)CO)cc1 (stereo partly specified) | 86.6* | -10.6 | 24.2 | 0.2 | 12.0
SMILES | ALR H2O2 inh | M18AAP inhibitor | PHOSPHO1 block | H9c2 protect | PfG6PD inh
CC(NC(=O)CCNC(=O)c1ccco1)c1ccccc1 (stereo unspecified) | -0.1 | · | · | -4.9 | 1.4
CCOC(=O)CN1C(=O)CC(c2ccccc2)C1=O (stereo unspecified) | -0.1 | 5.2 | -167.0 | -0.5 | -13.8
CCC1(c2ccccc2)NC(=S)N(c2ccc(C)cc2)N1 (stereo unspecified) | 93.7* | 18.3 | 1.7 | -7.2 | 40.0
CC(=O)Nc1ccc(C(=O)CSc2nc3ccccc3n2CC(=O)N2CCCC2)cc1 | 0.2 | 1.1 | 71.3* | 0.8 | 12.4
O=C(Nc1ccc(Nc2ccccc2)cc1)c1cc([N+](=O)[O-])ccc1Cl | 36.0 | -0.7 | 18.9 | -7.4 | 20.4
CCCCOc1ccccc1C(=O)NNC(=S)NC(=O)c1ccccc1[N+](=O)[O-] | 84.1* | 3.4 | 30.2 | 18.4 | -24.9
Cc1[nH]n2c(=O)c3c(nc2c1-c1ccc(Cl)cc1)CCC3 | 25.8 | -9.5 | 15.7 | 54.5* | -16.3
Cc1cc(C(=O)N/N=C/c2cc(Br)cc(Br)c2OC(=O)c2cccc(F)c2)n[nH]1 | -4.3 | -4.1 | 52.7 | 82.7* | 28.9
C[C@H]1CN([C@@H](C)CO)C(=O)CCCn2nncc2CO[C@@H]1CN(C)Cc1ccccc1C(F)(F)F | · | · | · | 1.2 | -13.4
CC(C)=CCOc1ccc2c(C)c(CCC(=O)N3C[C@H]4C[C@@H](C3)c3cccc(=O)n3C4)c(=O)oc2c1C | · | · | · | -2.1 | ·
CC(=O)Nc1ccc(SC[C@H](C)CN2CC[C@H](O)CCC2=O)cc1 | 98.4* | · | · | -4.7 | 13.9
COC(=O)c1ccc(NC(=O)CSc2nnc(-c3cccnc3)o2)cc1 | 99.3* | · | · | -0.2 | 34.6
Cc1ccc(/C(N)=N/OC(=O)C(C)c2ccc([N+](=O)[O-])cc2)cc1 (stereo unspecified) | 26.0 | 4.1 | 13.5 | -6.4 | 10.9
COc1ccccc1CNc1nc(NCCN2CCNC2=O)c2sccc2n1 | · | · | · | 4.2 | ·
COc1cccc(N2CCN(C(=O)CCS(=O)(=O)c3ccc4c(c3)oc(=O)n4C)CC2)c1 | 98.4* | 7.3 | 12.1 | -1.1 | 10.8
CCOC(=O)c1cc(C#N)c(SCC(=O)c2cc(C#N)c(SC)nc2C)nc1C | -3.4 | · | 73.2* | -11.2 | 12.4
COc1cc(-c2cc(C(=O)Nc3cccc(C(C)=O)c3)c3ccccc3n2)cc(OC)c1OC | -6.3 | 4.7 | 26.5 | 54.7* | 17.0
CNNC(=S)Nc1cccc(C(F)(F)F)c1 | 3.0 | 29.2* | 47.4 | -5.0 | 13.9
Cc1cccc(C)c1NC(=O)CSCC(=O)O | -2.8 | -4.2 | -4.9 | 5.2 | -12.4
COCCCNC(=O)C1CCC(CNS(=O)(=O)c2ccc3c(c2)N(C(C)=O)CCO3)CC1 (stereo unspecified) | -4.3 | -13.2 | 33.2 | 1.5 | -14.4
O=S(=O)(NCCc1c[nH]c2ccccc12)c1ccc(F)cc1 | · | · | · | 6.1 | 16.7
COc1ccc(CN(C)C(=O)C(Cc2ccccc2)NC(=O)c2ccccc2)cc1F (stereo unspecified) | · | · | · | 50.2* | 18.4
CC(C)(C)OC(=O)[C@H](Cc1ccccc1)NC(=O)c1nc[nH]c1C(=O)N1CCNCC1 | 5.7 | · | · | 2.8 | -18.9
O=C(CN1CCN(S(=O)(=O)c2ccc(Cl)cc2)CC1)NCC1(N2CCOCC2)CCCCC1 | -0.3 | · | · | 17.4 | -4.6
O=C(Nc1ccccn1)C1CCN(C(=O)c2ccc(Cl)cc2)CC1 | · | · | · | -3.9 | -11.9
COC(=O)c1c(NC(=O)CN2CCC3(O)CCCCC3C2c2ccc(OC)cc2OC)sc(C)c1C (stereo unspecified) | · | 44.1* | 9.6 | 1.9 | 38.0
COc1ccccc1C(=O)Nc1ccc2nc(SCC(=O)N(C)C)sc2c1 | 99.7* | 0.7 | -10.6 | 11.5 | 6.8
COc1ccc(NC(=O)CSc2nnc(C)s2)cc1S(=O)(=O)N1CCOCC1 | · | · | · | 0.2 | 0.7

Source: PubChem
